Assay outcomes: PubChem BioAssay, several laboratories
Wnt act: activators of Wnt/beta-catenin signaling; Wnt/beta-catenin reporter cell assay, activator, plate reader; activation, % at 9.35 µM; hit rate 1.2% among 300,000; AID 743398; in the data active = activation above about 30%, passing the limit was not always enough;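 also: 0% = neutral control wells and 100% = positive control wells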
esBAF inh: blocks esBAF chromatin remodeling in mouse ES cells | Bmi1-luciferase knock-in reporter, 24 h; 100% = twice the neutral-well signal | reporter increase, % at 12.5 µM | hit rate 2% among 350,000; in the data active = activation above about 40%;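 also: 0% = median of the plate's neutral control wells and 100% = double that signal; a rise in the Bmi1 reporter signal indicates esBAF inhibition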
MITF TRPM1 HTS: activators of MITF-driven TRPM1 promoter activity in SK-MEL-5 cells | SK-MEL-5 TRPM1-promoter luciferase, 24 h; % of positive control, neutral wells = 0 | activation, % at 12.5 µM | hit rate 0.75% among 300,000;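 active = mean activation of at least 80% with every replicate also reaching 80%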;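 also: 0% = neutral control wells and 100% = parthenolide positive control wells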
GAA850 FXN act: frataxin GAA850 promoter activation | HEK293 lucGAA850 FXN promoter luciferase reporter, 24 h; percent of 10 µM SAHA response | activation, % at 6 µM | hit rate 0.56% among 360,000 | AID 540364;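 active = activation above the average of all compounds screened plus 3 SD, cutoff fixed separately per campaign, cut at about 7.5% in these data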;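 also: 0% = DMSO wells and 100% = 10 µM SAHA wells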
AHR act: human AHR activation; hit rate 2.5% among 320,000; activation, % at 5 µM; P35869; AHR-responsive luciferase reporter cells, luminescence; in the data active = activation above about 47%;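 also: 0% = vehicle wells and 100% = reference agonist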
Target sequence (P35869 whole entry, looked up): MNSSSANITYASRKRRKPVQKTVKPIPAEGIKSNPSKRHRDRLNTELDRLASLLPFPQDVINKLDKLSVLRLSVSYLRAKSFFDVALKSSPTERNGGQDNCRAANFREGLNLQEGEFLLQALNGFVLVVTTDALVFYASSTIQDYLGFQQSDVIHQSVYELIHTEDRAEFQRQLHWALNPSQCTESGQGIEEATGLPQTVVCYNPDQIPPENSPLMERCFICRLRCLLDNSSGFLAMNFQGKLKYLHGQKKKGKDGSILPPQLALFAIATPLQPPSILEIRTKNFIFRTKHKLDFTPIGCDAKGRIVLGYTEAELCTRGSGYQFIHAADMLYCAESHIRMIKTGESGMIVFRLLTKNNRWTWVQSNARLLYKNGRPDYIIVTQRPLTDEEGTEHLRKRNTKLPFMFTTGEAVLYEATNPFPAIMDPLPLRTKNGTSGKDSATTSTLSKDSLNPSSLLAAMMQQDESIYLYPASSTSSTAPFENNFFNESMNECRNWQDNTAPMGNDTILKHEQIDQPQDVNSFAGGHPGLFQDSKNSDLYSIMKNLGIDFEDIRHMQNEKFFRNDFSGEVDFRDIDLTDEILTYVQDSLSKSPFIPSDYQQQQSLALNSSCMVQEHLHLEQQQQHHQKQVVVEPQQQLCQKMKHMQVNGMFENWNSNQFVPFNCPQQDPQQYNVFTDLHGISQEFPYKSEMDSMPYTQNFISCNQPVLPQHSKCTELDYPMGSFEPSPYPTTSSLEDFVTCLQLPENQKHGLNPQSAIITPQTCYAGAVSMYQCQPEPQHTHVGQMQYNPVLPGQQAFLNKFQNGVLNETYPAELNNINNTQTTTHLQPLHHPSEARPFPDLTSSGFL
AHR act confirm: confirmation of human aryl hydrocarbon receptor activators; shares compounds with AHR act; human cells, AHR-responsive luciferase reporter, luminescence; activation, % at 9 µM; hit rate 87% among 2,300; in the data active = activation above about 49%;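 also: HepG2 hepatoma cells carrying a DRE-driven firefly luciferase reporter; 0% = vehicle wells and 100% = reference agonist wells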
PXR act counter: activates human PXR in AHR activator counter-screen; shares compounds with AHR act; hit rate 88% among 2,300; activation, % at 11.6 µM; AID 434939; cell-based PXR reporter, luciferase luminescence; in the data active = activation above about 11%;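 also: human hepatoma DPX-2 cells expressing full-length human PXR; 0% = DMSO and 100% = reference agonist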
* = called active by the depositor. Shown are actives, neighbours in structure and some others; about 4.2% of the full set was active somewhere.

What do the screens show for `CCc1c(-c2ccccc2)nc2ccccc2c1C(=O)N1CCC2(CC1)OCCO2`?
Wnt act: -1.9; esBAF inh: -5.4; MITF TRPM1 HTS: 2.4; GAA850 FXN act: 0.4; AHR act: 2.9

Results for Nc1ccc(N=Nc2ccccc2)cc1 ?
Wnt act: 16.2; MITF TRPM1 HTS: 34.8; GAA850 FXN act: -1.3; AHR act: -4.5

What do the screens show for `CC=Cc1ccc2n(c1=O)C[C@H]1[C@H](CO)[C@@H](C(=O)OC)[C@@H]2N1C(=O)CC` (mixture of isomers)?
esBAF inh: -2.7

How did O=[N+]([O-])c1ccc(N2CCNCC2)cc1NCc1ccco1 do in these assays?
Wnt act: -2.7; MITF TRPM1 HTS: -4.1; GAA850 FXN act: 2.5; AHR act: 70.7*

Results for CCOC(=O)c1c(C)n(Cc2ccccc2)c2ccc(OCC(O)Cn3nc(C)cc3C)cc12 (stereo unspecified) ?
esBAF inh: 17.7; MITF TRPM1 HTS: -10.5; GAA850 FXN act: 0.1; AHR act: 55.1*

How did CCOc1ccc(-c2cc(C(=O)N3CCC4(CC3)OCCO4)c3ccccc3n2)cc1 do in these assays?
Wnt act: 24.3; MITF TRPM1 HTS: 100.0*; GAA850 FXN act: 2.9

What do the screens show for `O=C(Cc1ccccn1)N1CCCCN2[C@H](C1)[C@@H](c1ccc(Br)cc1)[C@@H]2CO`?
esBAF inh: 2.1

What do the screens show for `Cc1cnc(-n2c(=S)[nH]c3ccccc3c2=O)s1`?
Wnt act: -2.0; esBAF inh: 1.0; MITF TRPM1 HTS: -26.6; GAA850 FXN act: 2.4; AHR act: 124.7*; AHR act confirm: 137.5*; PXR act counter: 19.5*

What do the screens show for `Brc1ccc2[nH]cc(/C=N/N3CCCCC3)c2c1`?
Wnt act: 1.6; MITF TRPM1 HTS: 3.0; GAA850 FXN act: 1.3; AHR act: 83.1*; AHR act confirm: 33.3; PXR act counter: 21.7*

How did C[C@H]1CN([C@@H](C)CO)C(=O)CCCn2nncc2CO[C@@H]1CN(C)C(=O)Oc1ccc2ccccc2c1 do in these assays?
esBAF inh: 0.9

How did O=C1CN=C(c2ccc(Br)cc2)c2oc3ccccc3c2N1 do in these assays?
Wnt act: 5.1; esBAF inh: -6.2; MITF TRPM1 HTS: -14.1; GAA850 FXN act: 5.7; AHR act: 82.4*; AHR act confirm: 107.8*; PXR act counter: 29.0*

How did O=[N+]([O-])/C=C/c1c(Cl)cccc1Cl do in these assays?
Wnt act: -0.5; MITF TRPM1 HTS: -110.3; GAA850 FXN act: 9.0*

How did Cc1nc2ccc(Cl)cc2c(=O)n1-c1ccc([N+](=O)[O-])cc1 do in these assays?
Wnt act: 0.9; esBAF inh: 0.1; MITF TRPM1 HTS: -0.6; GAA850 FXN act: -0.1; AHR act: 140.2*; AHR act confirm: 3.9; PXR act counter: 11.4*

Results for CN1CCN(c2ccc([N+](=O)[O-])c(NCc3ccco3)c2)CC1 ?
Wnt act: -1.4; MITF TRPM1 HTS: 13.2; GAA850 FXN act: 2.9; AHR act: 63.3*

How did O=C1CN=C(c2ccc(F)cc2)c2oc3ccccc3c2N1 do in these assays?
Wnt act: 0.9; MITF TRPM1 HTS: 4.5; GAA850 FXN act: 0.4; AHR act: 2.5

Results for NC(N)=Nc1ccc2[nH]c3c(c2c1)C[C@@]1(O)[C@H]2Cc4ccc(O)c5c4[C@@]1(CCN2CC1CC1)[C@H]3O5 ?
esBAF inh: -0.5; MITF TRPM1 HTS: -2.5; GAA850 FXN act: 11.2*; AHR act: 14.3

Results for C(=NN1CCCCCC1)c1c[nH]c2ccccc12 ?
Wnt act: -2.1; esBAF inh: 5.0; MITF TRPM1 HTS: -1.6; GAA850 FXN act: 0.5

How did Cc1cc(/C=C2\C(=O)NC(=O)N(c3ccc(Br)cc3)C2=O)c(C)n1C do in these assays?
Wnt act: -11.3; esBAF inh: -4.4; MITF TRPM1 HTS: -0.3; GAA850 FXN act: 2.5; AHR act: 64.2*

Results for CC(=NCc1ccc2c(c1)OCO2)c1c(O)n(C)c(=O)n(C)c1=O ?
Wnt act: 7.7; esBAF inh: -8.6; GAA850 FXN act: -1.8; AHR act: 58.4*

What do the screens show for `Cc1cc(N=Nc2ccccc2C)ccc1N`?
Wnt act: 55.3*; esBAF inh: 31.2; MITF TRPM1 HTS: 34.9; AHR act: 80.4*; AHR act confirm: 129.6*; PXR act counter: 11.6*

Results for O=C(O)[C@@H]1[C@@H](CO)[C@@H]2Cn3c(ccc(-c4ccncc4)c3=O)[C@H]1N2S(=O)(=O)c1ccccc1F ?
esBAF inh: 0.0

Results for CCC(=NCc1ccc2c(c1)OCO2)c1c(O)n(C)c(=O)n(C)c1=O ?
Wnt act: -3.1; esBAF inh: -4.0; GAA850 FXN act: 2.1; AHR act: 27.0

Results for COc1ccc(C#Cc2ccc([C@H]3[C@@H](CO)N4CCCCN(C(=O)Cc5ccccc5)C[C@H]34)cc2)cc1 ?
esBAF inh: 5.9

Results for CCN(CC)c1ccc(/C=C/[N+](=O)[O-])cc1 ?
Wnt act: -0.4; esBAF inh: -3.9; MITF TRPM1 HTS: -13.8; GAA850 FXN act: 0.4; AHR act: 3.2

What do the screens show for `COc1ccc(C#Cc2ccc([C@@H]3[C@@H](CO)N4CCCCN(C(=O)Cc5ccccc5)C[C@@H]34)cc2)cc1`?
esBAF inh: 8.7

What do the screens show for `COC(=O)C[C@H]1CC[C@H]2NC[C@H](O)COC[C@@H]2O1`?
esBAF inh: 2.9

What do the screens show for `Cc1nc2cc([N+](=O)[O-])ccc2c(=O)n1-c1ccc(Br)cc1`?
Wnt act: -0.6; esBAF inh: -10.5; GAA850 FXN act: 1.2; AHR act: 87.2*; AHR act confirm: 34.5; PXR act counter: 11.4*

How did O=C(Cc1ccccn1)N1CCCCN2[C@H](CO)[C@@H](c3ccc(-c4ccccc4F)cc3)[C@@H]2C1 do in these assays?
esBAF inh: 5.2

How did COc1ccc(-c2cc(C(=O)N3CCC4(CC3)OCCO4)c3ccccc3n2)cc1 do in these assays?
Wnt act: 8.1; esBAF inh: 41.1*; MITF TRPM1 HTS: 48.0; GAA850 FXN act: 1.5; AHR act: 4.3

What do the screens show for `Cc1ccc2c(c1N)C(=O)c1ccccc1C2=O`?
Wnt act: 44.3*; esBAF inh: 55.1*; MITF TRPM1 HTS: 94.6*; GAA850 FXN act: 5.2; AHR act: 72.6*
